Laboratory results: PubChem BioAssay (NCI)
About 83,000 compounds went through this panel and 20% of them were active in at least one assay; those are over-represented in the sample as a whole.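 Values shown are percent growth following 48 h exposure of cells in 96-well plates to a single concentration of compound; below 10 was considered active.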 Calls of active or inactive are those of the source.

Legend:
Test in all cases: NCI-60 one-dose screen, 48 h (100 = growth as untreated, 0 = no growth, -100 = all killed)
Details in all cases: 10 µM unless noted
DU-145 prostate = test system: DU-145 prostate
K-562 leukemia = test system: K-562 leukemia
MALME-3M melanoma = test system: MALME-3M melanoma
MDA-MB-231 breast = test system: MDA-MB-231 breast
RXF 393 renal = test system: RXF 393 renal
SF-268 CNS = test system: SF-268 CNS
SF-295 CNS = test system: SF-295 CNS
SF-539 CNS = test system: SF-539 CNS
UACC-257 melanoma = test system: UACC-257 melanoma
M14 melanoma = test system: M14 melanoma
HCT-15 colon = test system: HCT-15 colon
HT29 colon = test system: HT29 colon
SNB-75 CNS = test system: SNB-75 CNS
SNB-19 CNS = test system: SNB-19 CNS
U251 CNS = test system: U251 CNS
PC-3 prostate = test system: PC-3 prostate
SK-MEL-5 melanoma = test system: SK-MEL-5 melanoma
UACC-62 melanoma = test system: UACC-62 melanoma
LOX IMVI melanoma = test system: LOX IMVI melanoma
SK-MEL-28 melanoma = test system: SK-MEL-28 melanoma

Measured: growth

CSc1nc(=S)c2nc(SC)n(-c3ccccc3)c2[nH]1
inactive: DU-145 prostate 108% | K-562 leukemia 98.5% | MALME-3M melanoma 109% | MDA-MB-231 breast 105% | RXF 393 renal 108% | SF-268 CNS 96.4% | SF-295 CNS 105% | SF-539 CNS 103% | UACC-257 melanoma 96.3% | M14 melanoma 102% | HCT-15 colon 106% | HT29 colon 92.3% | SNB-75 CNS 94.8% | SNB-19 CNS 100% | U251 CNS 93.5% | PC-3 prostate 82.3% | SK-MEL-5 melanoma 98.5% | UACC-62 melanoma 90.3% | LOX IMVI melanoma 90.9% | SK-MEL-28 melanoma 108%

COc1cc2c(O)n(CCCN3CCOCC3)c3c4cnc5cccc(c(=O)c3c2cc1OC)c54
inactive: DU-145 prostate 18% | K-562 leukemia 40.7% | MALME-3M melanoma 67.4% | MDA-MB-231 breast 48.7% | RXF 393 renal 30.4% | SF-268 CNS 33.1% | SF-295 CNS 17.1% | SF-539 CNS 24.5% | UACC-257 melanoma 44% | M14 melanoma 16.6% | HCT-15 colon 57.4% | HT29 colon 29.2% | SNB-75 CNS 38.9% | SNB-19 CNS 19.4% | U251 CNS 16.9% | PC-3 prostate 30.6% | SK-MEL-5 melanoma 20.9% | UACC-62 melanoma 10.5% | LOX IMVI melanoma 11.3% | SK-MEL-28 melanoma 66.2%

Brc1ccc(-c2nnc3c4[nH]ccc4ncn23)cc1
inactive: DU-145 prostate 101% | K-562 leukemia 79.9% | MALME-3M melanoma 101% | MDA-MB-231 breast 44.4% | RXF 393 renal 107% | SF-268 CNS 92.4% | SF-295 CNS 96.1% | SF-539 CNS 102% | UACC-257 melanoma 109% | M14 melanoma 102% | HCT-15 colon 88.6% | HT29 colon 94.9% | SNB-75 CNS 95.6% | SNB-19 CNS 95.5% | U251 CNS 100% | PC-3 prostate 90.6% | SK-MEL-5 melanoma 93.3% | UACC-62 melanoma 72% | LOX IMVI melanoma 85.4% | SK-MEL-28 melanoma 114%

CCCCOC(=O)c1cccc([N+](=O)[O-])c1
inactive: DU-145 prostate 117% | K-562 leukemia 144% | MALME-3M melanoma 117% | MDA-MB-231 breast 121% | RXF 393 renal 111% | SF-268 CNS 110% | SF-295 CNS 101% | SF-539 CNS 105% | UACC-257 melanoma 93.6% | M14 melanoma 105% | HCT-15 colon 118% | HT29 colon 107% | SNB-75 CNS 94.9% | SNB-19 CNS 113% | U251 CNS 97.4% | PC-3 prostate 95% | SK-MEL-5 melanoma 110% | UACC-62 melanoma 108% | LOX IMVI melanoma 108% | SK-MEL-28 melanoma 119%

O=C(NCc1ccc(Cn2c(=O)sn(-c3ccccc3)c2=O)cc1)OCc1ccc2c(Br)cc(Br)c(O)c2n1
active: DU-145 prostate -89.6% | K-562 leukemia 5.05% | MALME-3M melanoma -76.7% | MDA-MB-231 breast -53.4% | RXF 393 renal -90.9% | SF-268 CNS -59.9% | SF-295 CNS 9.81% | SF-539 CNS -93.6% | UACC-257 melanoma -17.2% | M14 melanoma -62.6% | HCT-15 colon -10.2% | HT29 colon -66.6% | SNB-75 CNS -93.8% | U251 CNS -83.6% | PC-3 prostate -56.1% | SK-MEL-5 melanoma -97.4% | UACC-62 melanoma -76.1% | LOX IMVI melanoma -92.3% | SK-MEL-28 melanoma -69.9%
inactive: SNB-19 CNS 19.2%

CCOc1ccc(/C=C(\C#N)c2cc3ccccc3[nH]2)cc1
inactive: DU-145 prostate 81% | K-562 leukemia 15.3% | MALME-3M melanoma 60% | MDA-MB-231 breast 71.9% | RXF 393 renal 58.6% | SF-268 CNS 84.2% | SF-295 CNS 58.3% | SF-539 CNS 68.3% | UACC-257 melanoma 79.2% | M14 melanoma 39% | HCT-15 colon 28.8% | HT29 colon 13.8% | SNB-75 CNS 67.1% | SNB-19 CNS 80.2% | U251 CNS 41.7% | PC-3 prostate 68.2% | SK-MEL-5 melanoma 72.2% | UACC-62 melanoma 43.9% | LOX IMVI melanoma 46.4% | SK-MEL-28 melanoma 69.7%

CCN(CC)CCSC(=O)C(O)(c1ccccc1)C1CCCC1 (stereo not given)
inactive: DU-145 prostate 95.6% | K-562 leukemia 96.4% | MALME-3M melanoma 116% | MDA-MB-231 breast 97.9% | RXF 393 renal 82.1% | SF-268 CNS 91.3% | SF-295 CNS 113% | SF-539 CNS 110% | UACC-257 melanoma 83.2% | M14 melanoma 128% | HCT-15 colon 98.6% | HT29 colon 114% | SNB-75 CNS 95.2% | SNB-19 CNS 111% | U251 CNS 108% | PC-3 prostate 96.9% | SK-MEL-5 melanoma 117% | UACC-62 melanoma 86.9% | LOX IMVI melanoma 90.3% | SK-MEL-28 melanoma 87%

COc1cc2c(c(Br)c1N)-c1cc(Br)c(N)cc1C2=O
inactive: DU-145 prostate 79.1% | K-562 leukemia 94.9% | MALME-3M melanoma 76.7% | MDA-MB-231 breast 29.2% | RXF 393 renal 69.9% | SF-268 CNS 61.6% | SF-295 CNS 57.2% | SF-539 CNS 37% | UACC-257 melanoma 92.3% | M14 melanoma 91.1% | HCT-15 colon 81.3% | HT29 colon 86.2% | SNB-75 CNS 25.9% | SNB-19 CNS 69.1% | U251 CNS 57.3% | PC-3 prostate 93.2% | SK-MEL-5 melanoma 56.5% | UACC-62 melanoma 74.9% | LOX IMVI melanoma 68.8% | SK-MEL-28 melanoma 81.4%
